Measured values taken from PubChem BioAssay (EPA / NIEHS).
Activity calls are given as the source filed them. The calls were made as follows: active = hit-call score of the fitted dose curve at least 0.9, where 1 is the maximum; inactive = score below 0.9.

test: BSK_CASM3C_SRB: Viability Assessment in the BioMAP Diversity Plus: CASM3C Assay (AID 2283050); conditions: primary human coronary artery smooth muscle cells;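 also: total protein by SRB staining as cytotoxicity measure in parallel cultures; cells exposed to compound for 24 h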

Structure (SMILES)	outcome
CC1(C)CCC(=Cc2ccc(Cl)cc2)C1(O)Cn1cncn1 (stereo not given)	inactive
CC1(C)C(C(=O)OC(C#N)c2cccc(Oc3ccccc3)c2)C1(C)C (stereo not given)	inactive
CCOP(=O)(OCC)Oc1nc(Cl)c(Cl)cc1Cl	inactive
CCSC(=O)N1CCCCCC1	inactive
CCCN(CC)CC1COC2(CCC(C(C)(C)C)CC2)O1 (stereo not given)	inactive
COCC(=O)N(c1c(C)cccc1C)C(C)C(=O)OC (stereo not given)	inactive
Clc1cccc(C(Cl)(Cl)Cl)n1	inactive
CC1(C)C(C=C(Cl)Cl)C1C(=O)OC(C#N)c1cccc(Oc2ccccc2)c1 (stereo not given)	inactive
Nc1c(Cl)c(Cl)nc(C(=O)O)c1Cl	inactive
CC(C)(C)C(=O)C(Oc1ccc(Cl)cc1)n1cncn1 (stereo not given)	inactive
CCOc1nc(F)cc2nc(S(=O)(=O)Nc3c(Cl)cccc3Cl)nn12	inactive
C=C(C)CN(CC)c1c([N+](=O)[O-])cc(C(F)(F)F)cc1[N+](=O)[O-]	inactive
N#Cc1c[nH]cc1-c1cccc2c1OC(F)(F)O2	inactive
CS(=O)(=O)c1ccc(C(=O)C2C(=O)CCCC2=O)c([N+](=O)[O-])c1	inactive
COC(=O)c1c(C(F)F)nc(C(F)(F)F)c(C2=NCCS2)c1CC(C)C	inactive
CCNP(=S)(OC)O/C(C)=C/C(=O)OC(C)C (stereo not given)	inactive
CC(C)Oc1cccc(NC(=O)c2ccccc2C(F)(F)F)c1	inactive
CS(=O)(=O)c1cc(C(F)(F)F)ccc1C(=O)c1cnoc1C1CC1	inactive
CCC(C)n1c(=O)[nH]c(C)c(Br)c1=O (stereo not given)	inactive
CCOC(=O)C(C)OC(=O)c1cc(Oc2ccc(C(F)(F)F)cc2Cl)ccc1[N+](=O)[O-] (stereo not given)	inactive
